Laboratory results reported in PubChem BioAssay AID1159580 (chemical genetic matrix, 2015).
Several values for one entry are separate records, joined by “and”; a condition that tells them apart may be missing. Identical values can stand only once. Out of some 5,500 compounds screened, about 2,000 (36%) were called active. About 18% were inconclusive and are not listed. Cut-off read from the data, not from the text of the source: active = normalized growth mostly below about 0.91 (no sharp cut-off); inconclusive = no clear call, values can overlap the other calls; inactive = mostly above about 0.92. The list shows a part of the results.

Experiment: chemical genetic growth profiling, strain panel (AID 1159580);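 note: tested at 20 µM; growth read once vehicle control cultures reached saturation at 30 °C; 1 = growth at the plate median or of vehicle wells; lower values mean less growth of the strain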
Settings: S. cerevisiae deletion strains, growth OD

Measured: normalized growth

NCc1ccc(S(N)(=O)=O)cc1
inactive: locus YAL021C, strain ccr4, hits give low values 1.01 | locus YAL026C, strain drs2, hits give low values 0.992 | locus YAL030W, strain snc1, hits give low values 1.01 | locus YBL061C, strain skt5, hits give low values 1.01 | locus YBR009C, strain hhf1, hits give low values 0.972 | locus YBR021W, strain FUR4, hits give low values 1.01 | locus YBR023C, strain chs3, hits give low values 1.02 | locus YBR171W, strain sec66, hits give low values 1 | locus YBR229C, strain ROT2, hits give low values 0.986 | locus YBR231C, strain swc5, hits give low values 1.02 | locus YBR279W, strain paf1, hits give low values 1 | locus YCL011C, strain gbp2, hits give low values 1.01 | locus YCL016C, strain dcc1, hits give low values 1.03 | locus YCL029C, strain bik1, hits give low values 0.993 | locus YCL061C, strain MRC1, hits give low values 1.02 | locus YCL069W, strain vba3, hits give low values 0.994 | locus YCR088W, strain abp1, hits give low values 1.01 | locus YDL005C, strain med2, hits give low values 1.02 | locus YDL035C, strain GPR1, hits give low values 1.01 | locus YDL040C, strain nat1, hits give low values 1 | locus YDL074C, strain BRE1, hits give low values 1.01 | locus YDL101C, strain DUN1, hits give low values 0.987 | locus YDL134C, strain PPH21, hits give low values 0.994 | locus YDL185W, strain tfp1, hits give low values 0.977 | locus YDL192W, strain arf1, hits give low values 0.979 | locus YDR001C, strain nth1, hits give low values 0.998 | locus YDR069C, strain doa4, hits give low values 1.01 | locus YDR101C, strain arx1, hits give low values 1.02 | locus YDR137W, strain rgp1, hits give low values 1.03 | locus YDR150W, strain NUM1, hits give low values 1.01 | locus YDR159W, strain sac3, hits give low values 0.983 | locus YDR162C, strain NBP2, hits give low values 1.01 | locus YDR195W, strain ref2 0.989 | locus YDR297W, strain sur2, hits give low values 1.01 | locus YDR318W, strain mcm21, hits give low values 0.99 | locus YDR334W, strain swr1, hits give low values 1 | locus YDR335W, strain msn5, hits give low values 1.01 | locus YDR388W, hits give low values 0.993 | locus YDR392W, strain spt3, hits give low values 0.969 | locus YDR502C, strain sam2, hits give low values 0.99 | locus YEL003W, strain gim4, hits give low values 0.982 | locus YEL037C, strain rad23, hits give low values 0.992 | locus YEL061C, strain CIN8 (second series), hits give low values 1 | locus YEL061C, strain CIN8, hits give low values 1.01 | locus YER015W, strain faa2, hits give low values 0.99 | locus YER016W, strain bim1, hits give low values 1.02 | locus YER110C, hits give low values 0.983 | locus YER111C, strain swi4, hits give low values 0.998 | locus YER155C, strain BEM2 (second series), hits give low values 1.01 | locus YER155C, strain BEM2, hits give low values 0.984 | locus YER167W, strain BCK2, hits give low values 1.02 | locus YFR010W, strain ubp6, hits give low values 0.995 | locus YGL078C, strain dbp3, hits give low values 0.98 | locus YGL086W, strain mad1, hits give low values 0.995 | locus YGL167C, strain pmr1, hits give low values 0.997 | locus YGL173C, strain kem1, hits give low values 1.02 | locus YGL227W, strain vid30, hits give low values 1.01 | locus YGL240W, strain doc1, hits give low values 1.04 | locus YGL248W, strain PDE1, hits give low values 0.984 | locus YGL253W, strain hxk2, hits give low values 1.01 | locus YGR135W, strain pre9, hits give low values 0.961 | locus YGR252W, strain gcn5, hits give low values 0.928 | locus YHR013C, strain ard1, hits give low values 1.04 | locus YHR027C, strain rpn1, hits give low values 1.02 | locus YHR030C, strain SLT2, hits give low values 1.01 | locus YHR079C, strain IRE1 (second series), hits give low values 0.991 | locus YHR079C, strain IRE1, hits give low values 1.04 | locus YHR094C, strain hxt1, hits give low values 0.996 | locus YHR129C, strain ARP1, hits give low values 0.986 | locus YHR142W, strain chs7, hits give low values 1.01 | locus YHR200W, strain rpn10, hits give low values 0.984 | locus YIL066C, strain RNR3, hits give low values 0.989 | locus YIL073C, strain SPO22, hits give low values 1.01 | locus YIL125W, strain kgd1, hits give low values 0.983 | locus YIR030C, strain dcg1, hits give low values 0.991 | locus YJL092W, strain hpr5, hits give low values 1.01 | locus YJL095W, strain BCK1 (second series), hits give low values 1.01 | locus YJL095W, strain BCK1, hits give low values 0.988 and 1.01 | locus YJL115W, strain asf1, hits give low values 1 | locus YJL129C, strain trk1, hits give low values 1.05 | locus YJL134W, strain LCB3, hits give low values 1 | locus YJL154C, strain vps35, hits give low values 1 | locus YJL164C, strain tpk1, hits give low values 0.98 | locus YJL166W, strain qcr8, hits give low values 1.04 | locus YJL168C, strain set2, hits give low values 0.991 | locus YJL187C, strain SWE1 (second series), hits give low values 0.981 | locus YJL187C, strain SWE1, hits give low values 1.01 | locus YJR043C, strain POL32, hits give low values 1.01 | locus YJR066W, strain TOR1, hits give low values 0.957 | locus YJR075W, strain HOC1, hits give low values 0.995
